TEAD-YAP inh – TEAD-YAP interaction inhibition; HEK-TIYL cells, TEAD-Gal4/YAP UAS-luciferase luminescence; inhibition, % at 9.12 µM; hit rate 1.4% among 640,000; in the data active = inhibition above about 32%
FBW7 activator – activators of human E3 ligase FBW7; Q969H0; AlphaScreen FBW7–phospho-cyclin E peptide binding, activator screen; normalized activity (activation), % at 26.1 µM; hit rate 0.13% among 650,000; in the data active = normalized activity above about 1.9%;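 also: purified mutant Fbw7 with reduced substrate affinity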
Target sequence (Q969H0 whole entry, looked up): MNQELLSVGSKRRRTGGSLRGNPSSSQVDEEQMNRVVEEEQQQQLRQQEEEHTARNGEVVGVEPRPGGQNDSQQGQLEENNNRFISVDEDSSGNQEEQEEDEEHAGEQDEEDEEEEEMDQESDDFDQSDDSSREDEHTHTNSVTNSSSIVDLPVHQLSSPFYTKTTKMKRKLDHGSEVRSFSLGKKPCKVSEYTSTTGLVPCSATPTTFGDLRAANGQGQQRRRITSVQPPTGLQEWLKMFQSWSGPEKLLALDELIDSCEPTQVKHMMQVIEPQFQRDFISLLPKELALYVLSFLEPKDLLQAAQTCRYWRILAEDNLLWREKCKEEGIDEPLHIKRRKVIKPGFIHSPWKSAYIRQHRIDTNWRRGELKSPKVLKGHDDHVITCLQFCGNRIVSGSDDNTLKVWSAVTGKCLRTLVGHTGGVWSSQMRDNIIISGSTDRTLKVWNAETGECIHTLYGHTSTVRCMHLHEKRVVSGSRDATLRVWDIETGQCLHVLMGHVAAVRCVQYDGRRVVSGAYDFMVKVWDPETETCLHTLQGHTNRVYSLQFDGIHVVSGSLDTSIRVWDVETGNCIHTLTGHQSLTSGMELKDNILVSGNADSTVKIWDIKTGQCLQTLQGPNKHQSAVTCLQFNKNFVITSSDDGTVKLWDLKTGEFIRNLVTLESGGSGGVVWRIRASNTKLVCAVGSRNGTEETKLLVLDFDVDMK
MITF primary – inhibitors of human MITF; O75030; AlphaScreen MITF homodimerization, bead proximity signal; inhibition, % at 2.6 µM; hit rate 0.91% among 650,000; AID 1259374; in the data active = inhibition above about 50%
GPR151 activ – activators of human GPR151; activation, % at 11.2 µM; hit rate 1% among 650,000; PathHunter beta-arrestin GPR151 cells, luminescence; AID 1508602; Q8TDV0; in the data active = activation above about 4.9%
Large screens that a line does not name were inactive. Only some compounds are listed: those with a hit (about 3.5% of all), similar ones and a draw of the others.

Cc1cc(C(=O)O)ccc1N/C=C/C(=O)c1cccs1	TEAD-YAP inh 46.5
CC1Sc2cc(S(=O)(=O)CCC(=O)NC3CCCCCCC3)ccc2NC1=O (stereo not drawn)	none
COC(CNCc1ccc(SC)cc1)OC	none
N#Cc1c(N)nc(SCC(=O)NCc2ccccc2)c(C#N)c1-c1ccccc1Cl	TEAD-YAP inh 58
CCCNc1nc(Nc2ccncc2)nc2c1ncn2-c1ccsc1	TEAD-YAP inh 56.4
O=C1c2ccc3c4c(ccc(c24)C(=O)N1CCCCO)C(=O)N(CCCCO)C3=O	TEAD-YAP inh 79
O=C(NCCCN1CCOCC1)C(Cc1ccccc1)NS(=O)(=O)c1ccc(Cl)cc1 (stereo not drawn)	FBW7 activator 2.4
O=S(=O)(c1ccccc1)N1CCN(Cc2ccccc2)CC1	none
O=C(Nc1ccc(-c2cn3ccccc3n2)cc1)c1ccccc1	none
COc1ccc2c(c1)CC(C(=O)Nc1ccc(-c3cn[nH]n3)cc1)CO2 (stereo not drawn)	FBW7 activator 5.9
COC(=O)[C@@H](NC(=O)c1cc(COc2c(F)cccc2F)on1)c1ccccc1	none
CC(C)c1ccc(C#N)c(SCC(=O)Nc2ccccc2C(=O)O)n1	FBW7 activator 3.9
COC(=O)c1nn(-c2ccc(C)c(C)c2)cc1O	TEAD-YAP inh 53.9
O=C1CCc2cc(C(=O)CCl)ccc2N1	none
CC(=O)Nc1cccc(NC(=O)CCc2ccccc2)c1	none
COc1cccc(/C=C/c2nc3ccccc3c(=O)[nH]2)c1O	TEAD-YAP inh 65
CCCCOc1ccc(-c2nn(-c3ccccc3)cc2/C=c2\sc3nc(=O)c(Cc4ccccc4)nn3c2=O)cc1C	MITF primary 76
COc1ccc(C)cc1NC(=O)CSc1nc2cc3c(cc2cc1C#N)OCCO3	TEAD-YAP inh 67
Cc1ccc(NC(=O)c2c(NC(=O)c3ccc(Br)cc3)sc3c2CCCC3)c(C)c1	FBW7 activator 2.1
CCOC(=O)c1cccc(NC(=O)N2CCOc3ccc(C)cc32)c1	none
Cc1nnc(SC(C)C(=O)Nc2ccc3nc(SCC(=O)N4CCc5ccccc54)sc3c2)s1 (stereo not drawn)	TEAD-YAP inh 34.8
Fc1cc(-c2nc(Nc3ccc(-n4ccnc4)cc3)ncc2F)cc(N2CCOCC2)c1	TEAD-YAP inh 57
CC(C)C12CN3CC(C(C)C)(CN(C1)C3c1ccc(O)cc1O)C2=O (stereo not drawn)	none
Cn1c(N2CCCC(C(=O)NCCCN3CCCC3=O)C2)nc2ccccc21 (stereo not drawn)	none
CCN(CC)CCNC(=O)c1ccc(-c2ccccc2)cc1	none
CC(=O)c1ccc(OCC(=O)NC(C)c2cnn(-c3ccccc3C)c2C)cc1 (stereo not drawn)	TEAD-YAP inh 34
CCCCOc1ccccc1C(=O)NNC(=S)NC(C)=O	none
CC(=O)c1ccc(NC(=O)c2scc3c2CCCC3)cc1	TEAD-YAP inh 72
CNC(=S)NNC(=O)c1ccc(O)cc1	none
CCOc1ccc(-n2c(-c3ccccc3)c[n+]3c2CCCCC3)cc1	TEAD-YAP inh 65.6
Nc1ccc(-c2nc3cc4ccccc4cc3[nH]2)cc1	TEAD-YAP inh 35.2
CCC1=NN2C(=N)/C(=C\c3cccc(OCCOc4cc(C)ccc4C)c3)C(=O)N=C2S1	MITF primary 63
NNC(=O)c1c(N)n(-c2ccc3ccccc3c2)c2nc3ccccc3nc12	TEAD-YAP inh 47
CC(=O)N1CC(C)Sc2cc(S(=O)(=O)N3CCN(Cc4ccccc4)CC3)ccc21 (stereo not drawn)	TEAD-YAP inh 49
O=C1CCC(CCC(=O)N2CCN(C/C=C/c3ccccc3)CC2)(Cc2ccco2)N1 (stereo not drawn)	none
COc1cccc(C(=O)/C=C\Nc2ccc(Br)cc2)c1	TEAD-YAP inh 54
CC(C)n1cnc2c(NCCOc3ccccc3)nc(Nc3ccncn3)nc21	none
COc1ccc(O)c(C(=O)CC(=O)c2ccccc2)c1	TEAD-YAP inh 55
COc1cc(SC)ccc1C(=O)N1CCN(c2cccc(Cl)c2)CC1	TEAD-YAP inh 51.2
CCCCN1C(=O)C(=O)c2cc(Br)ccc21	TEAD-YAP inh 41
CC1CC(C)CN(c2ncnc(N)c2[N+](=O)[O-])C1 (stereo not drawn)	TEAD-YAP inh 62
CN(Cc1ccccc1)c1ccnc2c(-c3ccc(CO)cc3)cnn12	none
CN1CCc2c(n(CC(O)CNC3CCCC3)c3ccccc23)C1=O (stereo not drawn)	none
COc1ccccc1Nc1nc(-c2cc3ccccc3oc2=O)cs1	TEAD-YAP inh 43
CC(=O)NC12CC3CC(C1)CC(C(=O)Nc1ccc(C(C)(C)C)cc1)(C3)C2	none
Cn1cnnc1Sc1ccc([N+](=O)[O-])c2cnccc12	none
CC(=O)c1cccc(NC(=O)Nc2ccccc2)c1	none
COc1ccc(C)cc1-n1c(C)cn2c3c(=O)n(C)c(=O)n(C)c3nc12	TEAD-YAP inh 45
Cc1cc(C)c(S(=O)(=O)N2CCc3ccccc32)cc1[N+](=O)[O-]	TEAD-YAP inh 64
CCCCC1(CC(=O)Nc2ccc(F)cc2)C(=O)N(c2ccccc2)N(c2ccccc2)C1=O	FBW7 activator 1.9
CCCSC1=C(C#N)C(c2ccc(F)cc2)CC(=O)N1 (stereo not drawn)	none
OCCN1CCN(c2cc(-c3cncc(-c4cccs4)c3)nc(-c3ccccc3)n2)CC1	none
CCOc1ccc(-n2nnnc2-c2nc3ccccc3s2)cc1	TEAD-YAP inh 42.4
O=C(c1cccc(Cl)c1)N1CCN(c2ccccc2[N+](=O)[O-])CC1	none
CC(=O)c1cn(CC(=O)Nc2ccc(C)cc2C)c2ccccc12	TEAD-YAP inh 40
COc1ccc(CN2CCN(c3ccccn3)CC2)c(OC)c1OC	none
Cc1cc(C(=O)Nc2c(C)nn(Cc3c(Cl)cccc3Cl)c2C)no1	TEAD-YAP inh 32.5
Cc1ccccc1NC(=O)NC1(C(F)(F)F)Oc2ccc(Cl)cc2O1 (stereo not drawn)	none
CCC(c1nnnn1CCOC)N(Cc1cc2ccc(OC)cc2[nH]c1=O)C1CCCC1 (stereo not drawn)	TEAD-YAP inh 58.1
Cc1ccc(-n2ncc3c(N4CCCCC4)ncnc32)cc1C	TEAD-YAP inh 73
NNC(=O)/C(=C\c1ccco1)NC(=O)c1ccccc1	TEAD-YAP inh 35
CCOc1ccccc1C(=O)NC1CC(=O)N(c2ccc(C)c(C)c2)C1 (stereo not drawn)	TEAD-YAP inh 43.0
O=C(Cn1nnc(-c2ccccc2F)n1)Nc1ccc(OC(F)(F)F)cc1	none
Cc1cc2nn(-c3ccccc3)nc2cc1NC(=O)C(C)C	none
CCN1CCN(CC(=O)Nc2ccc(Br)cc2)C(=O)C1=O	none
COc1cc(-c2[nH]nc3c2C(c2ccccc2Br)C(C#N)=C(N)O3)cc(OC)c1OC (stereo not drawn)	TEAD-YAP inh 36
COc1cc(CCC(=O)N2CCCCC2c2nc3cc(C)c(C)cc3[nH]2)on1 (stereo not drawn)	TEAD-YAP inh 41.0
O=C(O)c1ccc(Br)c(S(=O)(=O)N2CCCCCC2)c1	none
O=C(Nc1c(Cl)cc([N+](=O)[O-])cc1Cl)c1cc(Cl)ccc1O	TEAD-YAP inh 66.6
CCOCCCNC(=O)c1ccc2c(c1)N=C(C)c1cc(C)ccc1S2	TEAD-YAP inh 68
O=C1CCCN1c1ccc(S(=O)(=O)Nc2ccc(F)c(Cl)c2)cc1	TEAD-YAP inh 46.5

Source: PubChem
